# Test system: WHIM30 (cells of a triple-negative basal-like breast cancer xenograft)
# Test: cell viability of combination (% of vehicle); higher = less cytotoxic
# Settings: 1 µM; 72 h; partner dose: 10 nM
# Description: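 PDX cells were treated for 72 h with each drug at 1 µM plus carfilzomib (10 nM; 100 nM for WHIM2). Luciferase viability is expressed as percent of vehicle.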
row,SMILES,cell viability of combination
1,Cc1cc(C(C#N)c2ccc(Cl)cc2)c(Cl)cc1NC(=O)c1cc(I)cc(I)c1[O-].[Na+] (stereo not given) [Closantel Sodium] + CC(C)C[C@H](NC(=O)[C@H](CCc1ccccc1)NC(=O)CN1CCOCC1)C(=O)N[C@@H](Cc1ccccc1)C(=O)N[C@@H](CC(C)C)C(=O)[C@@]1(C)CO1 [Carfilzomib],17.8
2,CCCCCCCCCCCCCCCC[N+](C)(C)C.[Br-] [Cetrimonium Bromide (CTAB)] + CC(C)C[C@H](NC(=O)[C@H](CCc1ccccc1)NC(=O)CN1CCOCC1)C(=O)N[C@@H](Cc1ccccc1)C(=O)N[C@@H](CC(C)C)C(=O)[C@@]1(C)CO1 [Carfilzomib],12
3,Cc1cc(C(C#N)c2ccc(Cl)cc2)c(Cl)cc1NC(=O)c1cc(I)cc(I)c1O (stereo not given) [Closantel] + CC(C)C[C@H](NC(=O)[C@H](CCc1ccccc1)NC(=O)CN1CCOCC1)C(=O)N[C@@H](Cc1ccccc1)C(=O)N[C@@H](CC(C)C)C(=O)[C@@]1(C)CO1 [Carfilzomib],16.8
4,CCCCCCCCCCCCCCCC[n+]1ccccc1.[Cl-] [Cetylpyridinium Chloride] + CC(C)C[C@H](NC(=O)[C@H](CCc1ccccc1)NC(=O)CN1CCOCC1)C(=O)N[C@@H](Cc1ccccc1)C(=O)N[C@@H](CC(C)C)C(=O)[C@@]1(C)CO1 [Carfilzomib],11.9
5,CCCCCCCCCCCC[N+](C)(C)CCOc1ccccc1.[Br-] [Domiphen Bromide] + CC(C)C[C@H](NC(=O)[C@H](CCc1ccccc1)NC(=O)CN1CCOCC1)C(=O)N[C@@H](Cc1ccccc1)C(=O)N[C@@H](CC(C)C)C(=O)[C@@]1(C)CO1 [Carfilzomib],9.06
